In ChEMBL document CHEMBL2218924, “A broad activity screen in support of a chemogenomic map for kinase signalling research and drug discovery” (Biochem J, 2013) one finds residual activity data, which are given here for three compounds.

Assay [1] deals with Death-associated protein kinase 1 (Homo sapiens) (UniProt P53355). The note with it: at 10 µM.
The target of assay [2] is Death-associated protein kinase 2 (Homo sapiens) (UniProt Q9UIK4). The note with it: at 1 µM.
For assay [3], the target named is T1, Serine/threonine-protein kinase DCLK2 (Homo sapiens) (UniProt Q8N568).
T1 sequence (whole entry): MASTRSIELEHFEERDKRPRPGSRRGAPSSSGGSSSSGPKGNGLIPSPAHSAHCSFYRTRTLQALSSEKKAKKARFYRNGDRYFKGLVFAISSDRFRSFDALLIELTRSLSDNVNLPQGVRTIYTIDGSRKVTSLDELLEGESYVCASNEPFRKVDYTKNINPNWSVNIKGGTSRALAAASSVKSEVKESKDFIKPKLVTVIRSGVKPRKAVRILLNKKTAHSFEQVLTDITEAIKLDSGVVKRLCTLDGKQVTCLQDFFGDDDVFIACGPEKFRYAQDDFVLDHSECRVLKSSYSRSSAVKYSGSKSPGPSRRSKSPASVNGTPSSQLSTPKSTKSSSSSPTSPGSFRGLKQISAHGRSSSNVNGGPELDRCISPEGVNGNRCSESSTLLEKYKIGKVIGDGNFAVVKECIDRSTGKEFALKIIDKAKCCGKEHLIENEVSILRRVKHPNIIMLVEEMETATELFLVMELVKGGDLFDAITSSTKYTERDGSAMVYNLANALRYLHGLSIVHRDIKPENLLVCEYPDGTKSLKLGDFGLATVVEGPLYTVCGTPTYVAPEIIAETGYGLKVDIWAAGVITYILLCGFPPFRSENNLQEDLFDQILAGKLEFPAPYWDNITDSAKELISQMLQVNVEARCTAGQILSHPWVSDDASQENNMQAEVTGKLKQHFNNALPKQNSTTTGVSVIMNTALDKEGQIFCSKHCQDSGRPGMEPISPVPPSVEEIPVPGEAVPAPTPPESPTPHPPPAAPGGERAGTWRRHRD
The settings on record: at 1 µM.

In assay [4] the target is T1, Serine/threonine-protein kinase DCLK2 (Homo sapiens). The settings on record: at 10 µM.
The target in assay [5] is T2, Discoidin domain-containing receptor 2 (Homo sapiens) (UniProt Q16832).
T2 sequence (whole entry): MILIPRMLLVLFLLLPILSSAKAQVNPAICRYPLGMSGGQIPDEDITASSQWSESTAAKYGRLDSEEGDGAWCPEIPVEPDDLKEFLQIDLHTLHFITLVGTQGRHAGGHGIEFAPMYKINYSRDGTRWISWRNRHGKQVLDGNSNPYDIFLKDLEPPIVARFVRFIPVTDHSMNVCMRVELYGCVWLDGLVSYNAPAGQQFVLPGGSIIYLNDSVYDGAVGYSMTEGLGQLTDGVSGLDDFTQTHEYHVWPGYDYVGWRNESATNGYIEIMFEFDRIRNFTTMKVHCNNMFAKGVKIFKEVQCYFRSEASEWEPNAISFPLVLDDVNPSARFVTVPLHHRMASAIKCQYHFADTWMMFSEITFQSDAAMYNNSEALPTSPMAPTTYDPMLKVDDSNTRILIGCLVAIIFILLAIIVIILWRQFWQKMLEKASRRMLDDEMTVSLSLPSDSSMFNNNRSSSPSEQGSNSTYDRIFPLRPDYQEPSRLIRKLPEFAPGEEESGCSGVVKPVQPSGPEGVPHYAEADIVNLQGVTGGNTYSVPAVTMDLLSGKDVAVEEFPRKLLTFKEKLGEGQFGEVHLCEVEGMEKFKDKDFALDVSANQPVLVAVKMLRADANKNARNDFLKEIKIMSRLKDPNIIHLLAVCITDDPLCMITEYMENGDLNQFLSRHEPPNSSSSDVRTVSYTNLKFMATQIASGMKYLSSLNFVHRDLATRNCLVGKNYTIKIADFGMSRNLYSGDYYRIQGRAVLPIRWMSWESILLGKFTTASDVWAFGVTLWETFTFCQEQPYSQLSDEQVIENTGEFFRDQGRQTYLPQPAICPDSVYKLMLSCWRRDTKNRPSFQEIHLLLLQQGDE
The settings on record: at 1 µM.

Assay [6] addresses T2, Discoidin domain-containing receptor 2 (Homo sapiens). The note with it: at 10 µM.
Assay [7] addresses T3, Myotonin-protein kinase (Homo sapiens) (UniProt Q09013).
T3 sequence (whole entry): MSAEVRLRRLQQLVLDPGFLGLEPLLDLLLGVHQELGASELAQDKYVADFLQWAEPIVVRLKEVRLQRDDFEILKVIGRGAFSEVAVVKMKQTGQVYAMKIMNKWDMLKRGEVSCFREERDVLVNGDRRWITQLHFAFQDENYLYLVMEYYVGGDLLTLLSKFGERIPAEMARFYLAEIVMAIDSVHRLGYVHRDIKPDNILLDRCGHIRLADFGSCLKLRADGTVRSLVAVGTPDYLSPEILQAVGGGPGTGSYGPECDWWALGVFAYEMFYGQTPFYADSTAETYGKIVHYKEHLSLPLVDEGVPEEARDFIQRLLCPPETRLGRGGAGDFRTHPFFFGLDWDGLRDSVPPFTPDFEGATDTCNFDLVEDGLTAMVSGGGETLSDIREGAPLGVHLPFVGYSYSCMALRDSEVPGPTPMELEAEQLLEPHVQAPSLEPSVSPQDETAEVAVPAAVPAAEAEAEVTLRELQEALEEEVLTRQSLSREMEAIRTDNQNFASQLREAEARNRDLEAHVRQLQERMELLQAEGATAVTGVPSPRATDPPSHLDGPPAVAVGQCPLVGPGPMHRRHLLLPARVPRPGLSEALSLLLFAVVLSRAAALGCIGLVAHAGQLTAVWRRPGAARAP
The note with it: at 1 µM.

Assay [8] deals with T3, Myotonin-protein kinase (Homo sapiens). The settings on record: at 10 µM.
In assay [9] the target is T4, Dual specificity tyrosine-phosphorylation-regulated kinase 2 (Homo sapiens) (UniProt Q92630).
T4 sequence (whole entry): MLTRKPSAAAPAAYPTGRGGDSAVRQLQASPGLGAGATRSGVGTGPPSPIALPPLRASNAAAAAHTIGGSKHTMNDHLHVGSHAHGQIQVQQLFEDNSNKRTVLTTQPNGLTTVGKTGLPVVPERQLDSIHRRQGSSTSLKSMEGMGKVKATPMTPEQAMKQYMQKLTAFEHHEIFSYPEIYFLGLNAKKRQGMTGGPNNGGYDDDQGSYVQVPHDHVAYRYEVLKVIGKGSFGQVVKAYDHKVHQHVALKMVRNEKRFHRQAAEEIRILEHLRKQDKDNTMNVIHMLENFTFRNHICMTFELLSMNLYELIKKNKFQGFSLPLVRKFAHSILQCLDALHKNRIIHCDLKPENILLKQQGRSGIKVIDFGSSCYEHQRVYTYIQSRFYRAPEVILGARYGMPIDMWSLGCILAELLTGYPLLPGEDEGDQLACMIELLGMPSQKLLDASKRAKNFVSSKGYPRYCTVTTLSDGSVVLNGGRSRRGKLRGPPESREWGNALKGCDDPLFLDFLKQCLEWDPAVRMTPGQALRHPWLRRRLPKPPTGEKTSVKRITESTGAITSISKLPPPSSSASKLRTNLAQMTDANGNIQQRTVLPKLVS
The note with it: at 1 µM.

The target in assay [10] is T4, Dual specificity tyrosine-phosphorylation-regulated kinase 2 (Homo sapiens). The settings on record: at 10 µM.
Assay [11] has as its target T5, Ephrin type-A receptor 1 (Homo sapiens) (UniProt P21709).
T5 sequence (whole entry): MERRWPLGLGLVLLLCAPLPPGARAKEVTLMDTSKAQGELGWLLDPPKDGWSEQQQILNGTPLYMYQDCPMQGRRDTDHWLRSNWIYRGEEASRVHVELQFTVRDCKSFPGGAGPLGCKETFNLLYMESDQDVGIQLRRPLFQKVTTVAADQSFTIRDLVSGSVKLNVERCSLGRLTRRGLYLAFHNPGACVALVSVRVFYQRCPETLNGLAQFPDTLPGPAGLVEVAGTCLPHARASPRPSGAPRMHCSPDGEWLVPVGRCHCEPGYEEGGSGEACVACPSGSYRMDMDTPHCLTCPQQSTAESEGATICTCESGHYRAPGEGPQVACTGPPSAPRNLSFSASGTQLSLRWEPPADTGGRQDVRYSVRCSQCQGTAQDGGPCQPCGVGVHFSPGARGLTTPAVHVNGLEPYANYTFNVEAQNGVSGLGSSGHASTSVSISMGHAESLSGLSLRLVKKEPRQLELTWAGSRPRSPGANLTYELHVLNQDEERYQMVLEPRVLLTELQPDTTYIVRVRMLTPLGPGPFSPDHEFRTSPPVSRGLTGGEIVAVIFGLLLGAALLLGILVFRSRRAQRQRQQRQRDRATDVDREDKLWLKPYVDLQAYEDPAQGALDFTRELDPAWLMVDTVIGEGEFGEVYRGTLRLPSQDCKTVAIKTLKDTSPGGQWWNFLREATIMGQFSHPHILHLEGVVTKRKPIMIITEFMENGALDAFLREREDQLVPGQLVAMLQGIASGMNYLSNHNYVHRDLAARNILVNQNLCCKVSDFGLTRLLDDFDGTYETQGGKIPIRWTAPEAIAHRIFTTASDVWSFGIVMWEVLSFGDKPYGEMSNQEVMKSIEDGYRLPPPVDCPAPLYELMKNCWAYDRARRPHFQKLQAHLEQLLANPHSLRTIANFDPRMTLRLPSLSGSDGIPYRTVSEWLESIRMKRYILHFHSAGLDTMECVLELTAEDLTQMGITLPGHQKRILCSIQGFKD
The note with it: at 1 µM.

Assay [12] addresses T5, Ephrin type-A receptor 1 (Homo sapiens). The settings on record: at 10 µM.
In assay [13] the target is Ephrin type-A receptor 2 (Homo sapiens) (UniProt P29317). The note with it: at 1 µM.
Assay [14] has as its target T6, Ephrin type-A receptor 3 (Homo sapiens) (UniProt P29320).
T6 sequence (whole entry): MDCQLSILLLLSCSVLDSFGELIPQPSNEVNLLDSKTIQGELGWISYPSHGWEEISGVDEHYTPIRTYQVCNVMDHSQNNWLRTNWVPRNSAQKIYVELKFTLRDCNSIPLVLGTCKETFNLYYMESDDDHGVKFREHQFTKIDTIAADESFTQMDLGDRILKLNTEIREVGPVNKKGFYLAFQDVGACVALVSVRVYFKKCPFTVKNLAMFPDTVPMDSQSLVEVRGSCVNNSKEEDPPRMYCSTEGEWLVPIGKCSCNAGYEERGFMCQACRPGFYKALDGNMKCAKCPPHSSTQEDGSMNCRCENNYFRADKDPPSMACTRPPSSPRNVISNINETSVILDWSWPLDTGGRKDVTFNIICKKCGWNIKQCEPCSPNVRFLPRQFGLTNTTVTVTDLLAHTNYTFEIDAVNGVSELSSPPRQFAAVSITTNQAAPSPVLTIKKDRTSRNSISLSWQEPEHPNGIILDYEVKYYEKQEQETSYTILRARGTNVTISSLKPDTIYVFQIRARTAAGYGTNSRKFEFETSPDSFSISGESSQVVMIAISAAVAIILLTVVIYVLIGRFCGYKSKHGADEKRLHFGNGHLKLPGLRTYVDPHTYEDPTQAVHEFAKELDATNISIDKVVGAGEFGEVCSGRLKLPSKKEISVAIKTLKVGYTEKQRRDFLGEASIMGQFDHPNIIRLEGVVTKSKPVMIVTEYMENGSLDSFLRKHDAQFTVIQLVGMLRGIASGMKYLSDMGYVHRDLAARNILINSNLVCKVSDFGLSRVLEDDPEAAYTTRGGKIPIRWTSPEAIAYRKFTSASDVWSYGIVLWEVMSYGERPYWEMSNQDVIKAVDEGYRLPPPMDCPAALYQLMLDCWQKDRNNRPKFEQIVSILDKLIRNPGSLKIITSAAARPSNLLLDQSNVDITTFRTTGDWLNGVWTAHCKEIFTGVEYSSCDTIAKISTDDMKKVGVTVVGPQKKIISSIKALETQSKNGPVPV
The settings on record: at 1 µM.

Assay [15] has as its target T7, Serine/threonine-protein kinase 17A (Homo sapiens) (UniProt Q9UEE5).
T7 sequence (whole entry): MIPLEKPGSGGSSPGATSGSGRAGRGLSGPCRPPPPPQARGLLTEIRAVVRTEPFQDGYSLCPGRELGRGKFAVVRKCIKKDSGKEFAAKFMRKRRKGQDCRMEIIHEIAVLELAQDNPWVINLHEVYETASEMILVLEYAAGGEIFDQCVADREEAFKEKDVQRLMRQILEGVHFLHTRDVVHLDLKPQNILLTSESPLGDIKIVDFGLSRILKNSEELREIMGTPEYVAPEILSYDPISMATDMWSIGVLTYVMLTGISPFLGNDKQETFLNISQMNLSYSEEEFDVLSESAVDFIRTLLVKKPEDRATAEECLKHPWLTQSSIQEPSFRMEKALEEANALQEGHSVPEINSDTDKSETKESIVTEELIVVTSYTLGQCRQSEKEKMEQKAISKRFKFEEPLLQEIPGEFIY
The note with it: at 1 µM.

Assay [16] addresses T7, Serine/threonine-protein kinase 17A (Homo sapiens). The settings on record: at 10 µM.
Assay [17] has as its target Ephrin type-A receptor 2 (Homo sapiens) (UniProt P29317). The settings on record: at 10 µM.
Assay [18] addresses Death-associated protein kinase 2 (Homo sapiens) (UniProt Q9UIK4). The note with it: at 10 µM.

Chain of Death-associated protein kinase 2 (Homo sapiens) (Q9UIK4 whole entry, looked up): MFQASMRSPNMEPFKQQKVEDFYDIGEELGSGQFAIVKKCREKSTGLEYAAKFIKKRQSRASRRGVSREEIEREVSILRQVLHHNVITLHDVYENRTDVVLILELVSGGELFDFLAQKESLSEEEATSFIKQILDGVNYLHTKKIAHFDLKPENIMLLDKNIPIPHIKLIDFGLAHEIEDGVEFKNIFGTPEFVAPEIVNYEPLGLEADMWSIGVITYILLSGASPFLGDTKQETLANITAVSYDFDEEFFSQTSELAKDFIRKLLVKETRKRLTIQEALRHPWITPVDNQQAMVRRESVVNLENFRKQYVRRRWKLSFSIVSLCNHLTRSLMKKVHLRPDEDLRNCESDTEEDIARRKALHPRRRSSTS
Chain of Ephrin type-A receptor 2 (Homo sapiens) (P29317 whole entry): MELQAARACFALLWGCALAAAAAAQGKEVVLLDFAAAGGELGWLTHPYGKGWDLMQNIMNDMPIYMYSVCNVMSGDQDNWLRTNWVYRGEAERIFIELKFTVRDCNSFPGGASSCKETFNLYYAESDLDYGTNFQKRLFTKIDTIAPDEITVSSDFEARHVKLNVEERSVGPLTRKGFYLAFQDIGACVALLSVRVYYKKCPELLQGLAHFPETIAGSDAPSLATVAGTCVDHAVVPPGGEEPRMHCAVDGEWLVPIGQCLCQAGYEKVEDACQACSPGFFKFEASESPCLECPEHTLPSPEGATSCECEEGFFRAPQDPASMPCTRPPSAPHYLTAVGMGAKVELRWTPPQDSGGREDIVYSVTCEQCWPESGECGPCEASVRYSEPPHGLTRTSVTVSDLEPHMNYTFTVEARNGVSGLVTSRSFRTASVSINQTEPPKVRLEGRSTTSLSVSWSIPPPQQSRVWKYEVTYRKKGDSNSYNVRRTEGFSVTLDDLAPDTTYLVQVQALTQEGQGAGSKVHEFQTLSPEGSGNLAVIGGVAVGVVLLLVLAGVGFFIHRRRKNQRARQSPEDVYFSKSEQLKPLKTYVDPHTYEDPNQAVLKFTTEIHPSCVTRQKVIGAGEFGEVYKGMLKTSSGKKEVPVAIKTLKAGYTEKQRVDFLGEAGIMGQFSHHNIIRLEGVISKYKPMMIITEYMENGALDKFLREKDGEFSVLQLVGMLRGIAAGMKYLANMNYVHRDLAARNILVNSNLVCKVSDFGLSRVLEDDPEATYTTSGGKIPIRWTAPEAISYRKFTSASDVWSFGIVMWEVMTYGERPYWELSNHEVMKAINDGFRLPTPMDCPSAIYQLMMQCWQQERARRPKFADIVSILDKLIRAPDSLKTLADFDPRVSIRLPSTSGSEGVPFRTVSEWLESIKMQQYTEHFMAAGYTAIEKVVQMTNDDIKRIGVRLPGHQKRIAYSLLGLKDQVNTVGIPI
Chain of Death-associated protein kinase 1 (Homo sapiens) (P53355 whole entry, looked up): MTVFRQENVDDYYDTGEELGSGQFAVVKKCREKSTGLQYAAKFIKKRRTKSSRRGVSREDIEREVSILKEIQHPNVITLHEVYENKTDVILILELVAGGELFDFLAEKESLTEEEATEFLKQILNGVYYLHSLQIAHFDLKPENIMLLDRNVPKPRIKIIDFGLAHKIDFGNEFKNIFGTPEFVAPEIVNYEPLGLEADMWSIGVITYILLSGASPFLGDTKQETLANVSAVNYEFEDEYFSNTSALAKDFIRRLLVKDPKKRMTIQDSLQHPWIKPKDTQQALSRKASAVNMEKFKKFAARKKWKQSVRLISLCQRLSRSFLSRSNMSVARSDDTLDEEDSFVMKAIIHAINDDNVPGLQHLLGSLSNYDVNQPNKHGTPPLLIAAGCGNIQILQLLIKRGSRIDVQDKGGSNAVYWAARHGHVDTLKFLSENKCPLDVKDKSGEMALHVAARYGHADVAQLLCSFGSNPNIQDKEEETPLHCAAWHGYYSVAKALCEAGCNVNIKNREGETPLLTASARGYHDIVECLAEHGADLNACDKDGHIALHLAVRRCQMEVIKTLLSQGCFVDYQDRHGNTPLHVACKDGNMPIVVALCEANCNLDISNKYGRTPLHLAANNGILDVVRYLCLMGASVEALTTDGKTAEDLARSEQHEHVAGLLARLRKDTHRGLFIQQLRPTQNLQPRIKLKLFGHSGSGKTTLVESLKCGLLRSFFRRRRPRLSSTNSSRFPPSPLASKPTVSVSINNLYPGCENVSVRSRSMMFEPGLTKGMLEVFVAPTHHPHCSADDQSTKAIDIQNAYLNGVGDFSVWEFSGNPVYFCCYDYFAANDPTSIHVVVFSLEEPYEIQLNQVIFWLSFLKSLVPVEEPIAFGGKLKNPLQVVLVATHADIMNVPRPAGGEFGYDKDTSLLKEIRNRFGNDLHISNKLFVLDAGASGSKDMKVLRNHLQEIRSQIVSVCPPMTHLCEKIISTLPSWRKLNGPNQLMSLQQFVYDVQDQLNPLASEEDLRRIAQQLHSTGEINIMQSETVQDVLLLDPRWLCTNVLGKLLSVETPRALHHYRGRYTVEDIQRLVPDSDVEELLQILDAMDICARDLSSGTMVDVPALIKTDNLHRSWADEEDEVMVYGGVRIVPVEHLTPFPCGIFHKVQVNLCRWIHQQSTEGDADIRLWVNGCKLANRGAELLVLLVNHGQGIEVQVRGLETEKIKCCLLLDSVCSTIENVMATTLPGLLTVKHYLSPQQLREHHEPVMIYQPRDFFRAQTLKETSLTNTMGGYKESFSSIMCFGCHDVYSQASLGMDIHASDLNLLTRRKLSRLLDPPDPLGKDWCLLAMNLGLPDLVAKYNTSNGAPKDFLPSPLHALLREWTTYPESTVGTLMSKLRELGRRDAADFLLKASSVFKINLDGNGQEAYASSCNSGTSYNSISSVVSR

As a reminder, the residual activity is the signal under treatment as a percentage of the control signal. As to `CC(=O)c1ccc(N2CCOCC2)cc1O`, the residual activity in assay [1] stood at 89%; in assay [2] it was 100%; in assay [3] it was 75%; in [4], 74%; in assay [5], 112%; in assay [6], 97%. For the same compound, the residual activity in [7] came to 112%; in assay [8], 130%; in assay [9], 108%; in assay [10], 92%; in assay [11] it was 94%; in assay [12], 110%. In addition, the residual activity in assay [13] was found to be 102%; in [14] it was 107%.

Consider `O=C1Nc2ccc(Br)cc2/C1=C\c1cc2c([nH]1)CCCC2`, for which the residual activity was 110% in [5]; 115% in assay [7]; 130% in [8]; 48% in [15]; 40% in assay [16]; 97% in assay [9]. Besides, the residual activity is 99% in assay [10]; 105% in assay [12]; 112% in [13]; 97% in [17]; 108% in [14].

For `COc1cc2ncnc(Nc3ccc(NC(=O)c4ccccc4)cc3)c2cc1OC`, the residual activity in [1] was 83%; in assay [2] it was 98%; in [18], 106%; in assay [3] it was 99%; in [4] it was 104%; in assay [6] it was 89%. Also, the residual activity in assay [7] amounted to 110%; in [8] it was 145%; in assay [15] it was 75%; in assay [16], 78%; in [9], 98%; in [10] it was 98%. For the same compound, the residual activity came out at 107% in assay [11] and 106% in assay [12].
